# Test results from the supplement of paper PMC6897291.
# Tested on: RIVA
# Test: growth inhibition by drug alone (1 - RLU/untreated control) (fraction); higher = stronger inhibition
# Conditions: 177Lu-lilotomab satetraxetan 0 ug/ml
# Protocol: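 RIVA (RI-1) ABC-DLBCL cells were pretreated or not for 18 h with 0.5 ug/ml 177Lu-lilotomab satetraxetan (600 MBq/mg), washed and seeded (3000 cells/well) on 384-well plates pre-printed with the Selleck Cambridge Cancer Compound library. Viability was read by RealTime-Glo luminescence on days 3-6 after seeding. Effect = 1 - RLU/mean RLU of the 48 untreated no-drug control wells per plate; Bliss score = (M-E)/(1-Fa).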
compound,measurement,setting,value
CC(O)(CS(=O)(=O)c1ccc(F)cc1)C(=O)Nc1ccc(C#N)c(C(F)(F)F)c1 (stereo not given) [Bicalutamide (Casodex)],growth inhibition by drug alone,"10 nM, time (day): 3",0.121
same,growth inhibition by drug alone,"10 nM, time (day): 4",0.0197
same,growth inhibition by drug alone,"10 nM, time (day): 5",-0.0376
same,growth inhibition by drug alone,"10 nM, time (day): 6",-0.206
same,growth inhibition by drug alone,"100 nM, time (day): 3",0.0203
same,growth inhibition by drug alone,"100 nM, time (day): 4",-0.00253
same,growth inhibition by drug alone,"100 nM, time (day): 5",-0.0289
same,growth inhibition by drug alone,"100 nM, time (day): 6",-0.0827
CCC1(c2ccc(N)cc2)CCC(=O)NC1=O (stereo not given) [Aminoglutethimide (Cytadren)],growth inhibition by drug alone,"10 nM, time (day): 3",-0.0651
same,growth inhibition by drug alone,"10 nM, time (day): 4",-0.101
same,growth inhibition by drug alone,"10 nM, time (day): 5",-0.237
same,growth inhibition by drug alone,"10 nM, time (day): 6",-0.445
same,growth inhibition by drug alone,"100 nM, time (day): 3",-0.578
same,growth inhibition by drug alone,"100 nM, time (day): 4",-0.484
same,growth inhibition by drug alone,"100 nM, time (day): 5",-0.518
same,growth inhibition by drug alone,"100 nM, time (day): 6",-0.688
N.N.[Cl][Pt][Cl] [Cisplatin],growth inhibition by drug alone,"10 nM, time (day): 3",-0.00407
same,growth inhibition by drug alone,"10 nM, time (day): 4",-0.0943
same,growth inhibition by drug alone,"10 nM, time (day): 5",-0.0938
same,growth inhibition by drug alone,"10 nM, time (day): 6",-0.114
same,growth inhibition by drug alone,"100 nM, time (day): 3",0.0654
same,growth inhibition by drug alone,"100 nM, time (day): 4",-0.0804
same,growth inhibition by drug alone,"100 nM, time (day): 5",-0.0914
same,growth inhibition by drug alone,"100 nM, time (day): 6",-0.104
Cc1ccccc1-n1c(Cn2cnc3c(N)ncnc32)nc2cccc(C)c2c1=O,growth inhibition by drug alone,"10 nM, time (day): 3",-0.0276
same,growth inhibition by drug alone,"10 nM, time (day): 4",-0.0854
same,growth inhibition by drug alone,"10 nM, time (day): 5",-0.0849
same,growth inhibition by drug alone,"10 nM, time (day): 6",-0.118
same,growth inhibition by drug alone,"100 nM, time (day): 3",0.0893
same,growth inhibition by drug alone,"100 nM, time (day): 4",-0.00364
same,growth inhibition by drug alone,"100 nM, time (day): 5",-0.0617
same,growth inhibition by drug alone,"100 nM, time (day): 6",-0.104
Cc1cc2c(C(C)C)c(O)c(O)c(C=O)c2c(O)c1-c1c(C)cc2c(C(C)C)c(O)c(O)c(C=O)c2c1O [Gossypol],growth inhibition by drug alone,"10 nM, time (day): 3",-0.235
same,growth inhibition by drug alone,"10 nM, time (day): 4",-0.278
same,growth inhibition by drug alone,"10 nM, time (day): 5",-0.288
same,growth inhibition by drug alone,"10 nM, time (day): 6",-0.349
same,growth inhibition by drug alone,"100 nM, time (day): 3",-0.0878
same,growth inhibition by drug alone,"100 nM, time (day): 4",-0.143
same,growth inhibition by drug alone,"100 nM, time (day): 5",-0.172
same,growth inhibition by drug alone,"100 nM, time (day): 6",-0.216
